Mcl1-Bid inh = Mcl-1/Bid binding inhibitors, primary screen, biochemical, TR-FRET, 1536-well; Induced myeloid leukemia cell differentiation protein Mcl-1 (Homo sapiens), Q07820; TR-FRET Mcl-1/Bid-Dy647 peptide binding; inhibition, % at 21.7 µM; hit rate 0.97% among 220,000; AID 1021, 2008;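 active = compounds that cut the binding signal by more than half at the single screening dose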;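 note: His-tagged Mcl-1 with europium anti-His antibody binding Bid BH3 peptide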
Target sequence (Q07820 whole entry, looked up): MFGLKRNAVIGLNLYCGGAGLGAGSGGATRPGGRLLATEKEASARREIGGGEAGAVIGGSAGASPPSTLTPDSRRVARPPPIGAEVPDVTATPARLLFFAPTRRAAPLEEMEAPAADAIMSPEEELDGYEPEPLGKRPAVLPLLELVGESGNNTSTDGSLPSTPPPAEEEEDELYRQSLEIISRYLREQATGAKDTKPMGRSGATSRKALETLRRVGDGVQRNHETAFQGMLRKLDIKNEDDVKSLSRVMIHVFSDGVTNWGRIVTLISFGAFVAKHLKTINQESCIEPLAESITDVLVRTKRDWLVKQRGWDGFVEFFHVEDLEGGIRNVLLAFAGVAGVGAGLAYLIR
GLD-1 RNA inh = GLD-1/TGE RNA complex disruptors, primary screen, biochemical, fluorescence polarization; Female germline-specific tumor suppressor gld-1 (Caenorhabditis elegans), Q17339; purified GLD-1 + fluorescein TGE RNA; inhibition, % at 5.96 µM; hit rate 0.44% among 320,000;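 active = percent inhibition above a per-plate cutoff, the plate mean of test compounds plus 3 SD, cut at about 30% in these data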
MCL1 BIM primary = inhibitors of MCL1 binding to BIM-BH3, primary screen, biochemical, fluorescence polarization. Induced myeloid leukemia cell differentiation protein Mcl-1 (Homo sapiens), Q07820. GST-MCL1 / FITC-Bim-BH3 fluorescence polarization. inhibition, % at 10.9 µM. hit rate 0.68% among 320,000. AID 2057, 2009;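 active = inhibition above the mean inhibition of all tested compounds plus 3 SD, set per campaign, cut at about 40% in these data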;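 note: higher means more loss of mP so more displacement of Bim peptide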
Mcl1 Noxa PPI = Mcl-1/Noxa binding inhibitors, primary screen, biochemical, TR-FRET, 1536-well; TR-FRET Mcl-1/Noxa peptide binding, 2 h; inhibition, % at 21.7 µM; hit rate 1.5% among 220,000; AID 1022, 2008;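 active = compounds that cut the protein-peptide binding signal by more than 50% relative to plate controls in a single-dose test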;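 note: His-tagged Mcl-1 with rhodamine Noxa BH3 peptide and terbium anti-His antibody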
Bim-Mcl-1 = inhibitors of Bim peptide binding to Mcl-1, primary screen, biochemical, bead-based flow cytometry, multiplex; Induced myeloid leukemia cell differentiation protein Mcl-1 (Homo sapiens), Q07820; Bim peptide-Mcl-1 binding; hit rate 0.1% among 190,000; inhibition, % at 10 µM; in the data active = inhibition above about 40%
BCLXL inh = inhibitors of human Bcl-xL, primary screen, biochemical, fluorescence polarization, HTS; Bcl-2-like protein 1 (Homo sapiens), Q07817; inhibition, % at 10.9 µM; hit rate 0.7% among 320,000; GST-Bcl-xL / FITC-Bim BH3 peptide fluorescence polarization;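 active = inhibition above the mean of all tested compounds plus 3 SD, cutoff set per campaign, cut at about 30% in these data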;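 note: inhibitors lower millipolarization by displacing the labeled peptide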
Target sequence (Q07817 whole entry, looked up): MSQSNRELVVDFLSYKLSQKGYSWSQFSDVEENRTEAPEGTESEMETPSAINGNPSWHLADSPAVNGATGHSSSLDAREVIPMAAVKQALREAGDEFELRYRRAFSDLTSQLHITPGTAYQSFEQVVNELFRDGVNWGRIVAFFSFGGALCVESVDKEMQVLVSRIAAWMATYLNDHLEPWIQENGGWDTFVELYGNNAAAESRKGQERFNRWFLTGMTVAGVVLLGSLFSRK
Large screens that a line does not name were inactive. Sampled rows, rich in hits. Any-hit rate of the full collection: about 2.3%.

CCOC(=O)c1cc(C(O)(C(=O)OC)C(F)(F)F)c(/N=C/N(C)C)o1 (stereo unspecified)	Mcl1 Noxa PPI 86
CC(=NCCC1=CCCCC1)c1c(O)n(-c2ccccc2)c(=O)[nH]c1=O	none (no result: Bim-Mcl-1)
Cc1cccc(NC(=O)COC(=O)c2cc(C)n(C3CC3)c2C)c1	none (no result: Mcl1-Bid inh, Mcl1 Noxa PPI, Bim-Mcl-1)
CC(C(=O)c1ccc(Cl)cc1Cl)n1cncn1 (stereo unspecified)	none (no result: Mcl1-Bid inh, Mcl1 Noxa PPI, Bim-Mcl-1)
CC(C)C1(C)N=C(c2ncccc2C(=O)O)NC1=O (stereo unspecified)	Mcl1-Bid inh 85
COc1cccc(NC(=O)[C@@H](NC(=O)N2C[C@H]3C[C@@H](C2)c2cccc(=O)n2C3)C(C)C)c1	none (no result: Mcl1-Bid inh, Mcl1 Noxa PPI, Bim-Mcl-1)
Cc1ccc(-c2nc3ccccc3c(=O)n2-c2cccc(O)c2)cc1	BCLXL inh 31
CN(Cc1ccccc1)C(=C(Cl)Cl)/C(=C1/NCCN1Cc1ccc(Cl)nc1)[N+](=O)[O-]	none
C=Cc1ccc(Cn2c(C(=O)O)c(C=O)c3ccccc32)cc1	none
COc1ccc(OCC(=O)N2CCN(C(C)C)CC2)cc1	Mcl1-Bid inh 53
CC(C)(C)C(O)C(Oc1ccc(Cl)cc1)n1cncn1 (stereo unspecified)	Mcl1-Bid inh 76
Cc1cccc(-n2c(-c3cccs3)nc3ccccc3c2=O)c1	Mcl1-Bid inh 58
O=C(O)CCn1cc(C=C2C(=O)NC(=S)NC2=O)c(-c2ccccc2)n1	Mcl1 Noxa PPI 62
COC(=O)C1C2c3ccccc3OC1(C)N=c1s/c(=C/c3cnn(C)c3C)c(=O)n12 (stereo unspecified)	Bim-Mcl-1 64
COc1ccc(CC(C)NCCC(c2ccccc2)c2ccccc2)cc1 (stereo unspecified)	none (no result: Mcl1-Bid inh, Mcl1 Noxa PPI, Bim-Mcl-1)
Cc1ccc(/C=C2\C(=O)NC(=S)N(c3ccc(F)cc3)C2=O)s1	none
Cc1ccc(S(=O)(=O)NCCC(=O)Nc2ccc(Cl)cc2C(=O)c2ccccc2)cc1	none
COc1cccc(-n2c(/C=C/c3ccc(O)c(O)c3)nc3ccccc3c2=O)c1	Mcl1 Noxa PPI 56
c1ccc(-c2ccc(-c3n(-c4ccccn4)c4ccccc4[n+]3-c3ccccn3)cc2)cc1	Mcl1 Noxa PPI 87 (no result: GLD-1 RNA inh, MCL1 BIM primary, BCLXL inh)
Nc1c(C(=O)NCc2ccco2)c2nc3ccccc3nc2n1CCN1CCOCC1	none
O=C(c1cccs1)C1CN2CCC1CC2 (stereo unspecified)	none
Cn1cc(C(=O)NP(=O)(N2CCOCC2)N2CCOCC2)c2ccccc21	none
O=c1c2ccccc2nc(-c2cccs2)n1-c1ccccc1	none
Cc1ccc(S(=O)(=O)N[C@@H](CCCCN)C(=O)CCl)cc1	BCLXL inh 32 (no result: Mcl1-Bid inh, Mcl1 Noxa PPI, Bim-Mcl-1)
CCC(C)NS(=O)(=O)c1ccc(OCC(=O)N2CCN(CC)CC2)cc1 (stereo unspecified)	none
Nc1c(C(=O)NCc2ccco2)c2nc3ccccc3nc2n1Cc1ccccc1	none
Nc1c(C(=O)NCc2ccco2)c2nc3ccccc3nc2n1Cc1ccc(F)cc1	Mcl1-Bid inh 53, Mcl1 Noxa PPI 65
CSc1ccc(C(=O)C2CCCN(CCCn3cccn3)C2)cc1 (stereo unspecified)	Mcl1-Bid inh 65
N#CCCn1cc(C=C2C(=O)NC(=O)NC2=O)c(-c2ccccc2)n1	none
CN1C(=O)/C(=C/c2cccn2-c2ccc3ccccc3c2)C(=O)NC1=S	none
O=C1NC(=S)NC(=O)C1=Cc1cccn1-c1ccc(O)cc1	Mcl1 Noxa PPI 76 (no result: GLD-1 RNA inh, MCL1 BIM primary, BCLXL inh)
Nc1ccc2c(c1)Cc1ccccc1-2	Mcl1 Noxa PPI 54
CC(C)C[C@H]1C(=O)N2CCCC2[C@]2(O)O[C@](NC(=O)[C@@H]3C=C4c5cccc6[nH]cc(c56)CC4N(C)C3)(C(C)C)C(=O)N12 (stereo partly specified)	GLD-1 RNA inh 117, MCL1 BIM primary 194, BCLXL inh 152
O=C(O)C1CN2CCC1CC2 (stereo unspecified)	BCLXL inh 33
COC(=O)C1=C(c2ccc(-c3ccccc3)c(F)c2)C[C@@H]2CC[C@H]1N2C(=O)NCCOc1ccc(OC)cc1	none (no result: Mcl1-Bid inh, Mcl1 Noxa PPI, Bim-Mcl-1)
CCCc1nnc(NC(=O)CCC(=O)N2CCC3(CC2)OCCO3)s1	MCL1 BIM primary 44, BCLXL inh 54 (no result: Bim-Mcl-1)
Cc1ccccc1NC(=O)c1cc(-c2ccccc2)n(CCCN2CCOCC2)c1C	Mcl1-Bid inh 63 (no result: Bim-Mcl-1)
COC(=O)C1=C(c2ccc(OC(F)(F)F)cc2)C[C@@H]2CC[C@H]1N2C(=O)NC1CCCCC1	none (no result: Mcl1-Bid inh, Mcl1 Noxa PPI, Bim-Mcl-1)
CCOC(=O)c1c(N)n(Cc2ccco2)c2nc3ccccc3nc12	GLD-1 RNA inh 62, BCLXL inh 43
COc1cc2c(cc1OC)-c1c3c(cc4c1[C@@H](C2)N(C)CC4)OCO3	none
COc1cc(/C=C/[N+](=O)[O-])ccc1O	Mcl1 Noxa PPI 51
CC(C)n1c(=O)c(C=Nc2ccc(F)cc2)c(O)n(Cc2ccco2)c1=O	none
O=C1C2CCN(CC2)C1Cc1ccc(OCc2ccccc2)cc1 (stereo unspecified)	none
Cc1ccc(/C=C2\C(=O)NC(=S)N(c3ccccc3F)C2=O)s1	Mcl1 Noxa PPI 93
CCCN1CCC(NC2CCC(O)CC2)CC1 (stereo unspecified)	none (no result: Mcl1-Bid inh, Mcl1 Noxa PPI, Bim-Mcl-1)
CCOC(=O)[C@@]1(C#N)[C@@H]2C=CC(C(N)=O)=CN2[C@@H](C(N)=O)[C@@H]1c1cccc(Cl)c1	BCLXL inh 38
COc1cc2c(cc1O)C[C@H]1NCCc3cc4c(c-2c31)OCO4	Mcl1 Noxa PPI 79
Cc1nc2ccccc2c(=O)n1-c1cccc(O)c1	none
CCCCn1c(O)c(/C=C2/C=CC=N2)c(=O)[nH]c1=O	none (no result: Bim-Mcl-1)
C[CH2][Hg][S]c1ccccc1C(=O)O	none (no result: Mcl1-Bid inh, Mcl1 Noxa PPI, Bim-Mcl-1)
O=c1c2ccccc2nc(-c2ccco2)n1-c1cccnc1	Mcl1 Noxa PPI 97
COc1ccc(Cn2c(N)c(C(=O)NCc3ccco3)c3nc4ccccc4nc32)cc1	Mcl1 Noxa PPI 71
COCC(C)OC(=O)c1c(N)n(Cc2ccco2)c2nc3ccccc3nc12 (stereo unspecified)	GLD-1 RNA inh 39, BCLXL inh 34
O=C1C=Cc2ccccc2C1=O	Mcl1 Noxa PPI 73
N/C(=N\[N+](=O)[O-])NCCCC(NC(=O)CNC(=O)c1ccccc1)C(=O)O (stereo unspecified)	none
NC1=NC(=O)C(c2ccccc2)O1 (stereo unspecified)	none (no result: GLD-1 RNA inh, MCL1 BIM primary, BCLXL inh)
CC(=O)C1C2c3ccccc3OC1(C)N=c1s/c(=C/c3cnn(C)c3)c(=O)n12 (stereo unspecified)	none
O=C(O)CCn1cc(C=C2C(=O)NC(=S)NC2=O)c(-c2cc3ccccc3oc2=O)n1	Mcl1 Noxa PPI 81 (no result: GLD-1 RNA inh, MCL1 BIM primary, BCLXL inh)
